# Measured values from PubChem BioAssay (NCI).
# Where “and” joins values, the source holds several entries; their conditions need not be identical. Equal entries are not always repeated. About 79,000 compounds went through this panel and 15% of them were active in at least one assay; those are over-represented in the sample as a whole. Some structures have more than one record in an assay (separate samples or runs), and their calls can disagree. Calls of active or inactive are those of the source. Cut-off read from the data, not from the text of the source: active = growth inhibition above about 70%; inactive = the rest.
# How the values were obtained:
# [1] = NCI Yeast Anticancer Drug Screen. Data for the rad50 strain (AID 155);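 note: 0% = growth of vehicle-only cultures of the same strain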; conditions: S. cerevisiae rad50 strain growth inhibition, stronger effect = higher value
# How it was run: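 Vehicle-treated cultures provide the reference for the growth inhibition reported for compound-exposed, repair-deficient yeast.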
# [2] = NCI Yeast Anticancer Drug Screen. Data for the mec2-1 strain (AID 157); conditions: S. cerevisiae mec2-1 strain, stronger effect = higher value
# How it was run: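 mec2-1 yeast strain, carrying an alteration in DNA damage repair or cell cycle control, was exposed to compounds; growth inhibition was measured relative to vehicle-treated controls.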
# [3] = NCI Yeast Anticancer Drug Screen. Data for the sgs1 mgt1 strain (AID 161);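 note: 0% = growth of cultures given vehicle only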; conditions: S. cerevisiae sgs1 mgt1 strain, stronger effect = higher value
# How it was run: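 Percent growth inhibition was derived by comparing compound-exposed mutant yeast with vehicle-exposed cultures. The strain carries alterations in DNA damage repair.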
# [4] = NCI Yeast Anticancer Drug Screen. Data for the cln2 rad14 strain (AID 165);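 note: 0% = growth equal to vehicle treated cultures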; conditions: S. cerevisiae cln2 rad14 strain, stronger effect = higher value
# How it was run: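 Yeast carrying cln2 and rad14 alterations (cell cycle control and DNA damage repair) were exposed to compounds. Growth inhibition was measured against vehicle-treated controls.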
# [5] = NCI Yeast Anticancer Drug Screen. Data for the bub3 strain (AID 167); conditions: S. cerevisiae bub3 mutant strain, stronger effect = higher value
# How it was run: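 Mutant yeast screening strain plus compound; vehicle-treated cultures serve as the 0% inhibition reference.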
# [6] = NCI Yeast Anticancer Drug Screen. Data for the mlh1 rad18 strain (AID 175); conditions: S. cerevisiae mlh1 rad18 strain growth inhibition, stronger effect = higher value
# How it was run: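 Growth inhibition of the yeast strain was measured after compound exposure and expressed relative to vehicle-treated controls. The strain carries defined defects in DNA damage repair.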
# [7] = at 5.0 µM (retest, dose inferred, filed as 0.5)
# [8] = at 50.0 µM (retest, dose inferred, filed as 5.0)
SMILES,"growth inhibition [1, 7]","growth inhibition [1, 8]",growth inhibition ([1]; at 50.0 µM),"growth inhibition [2, 7]","growth inhibition [2, 8]",growth inhibition ([2]; at 50.0 µM),"growth inhibition [3, 7]","growth inhibition [3, 8]",growth inhibition ([3]; at 50.0 µM),"growth inhibition [4, 7]","growth inhibition [4, 8]",growth inhibition ([4]; at 50.0 µM),"growth inhibition [5, 7]","growth inhibition [5, 8]",growth inhibition ([5]; at 50.0 µM),"growth inhibition [6, 7]","growth inhibition [6, 8]",growth inhibition ([6]; at 50.0 µM)
CC(=O)OC1COC(n2c(N)c(C#N)c(-c3ccccc3)c(C#N)c2=S)C(OC(C)=O)C1OC(C)=O (stereo not drawn),-10% (inactive) and 1% (inactive),3% (inactive) and 74% (active),25.8% (inactive) and 46% (inactive),-12% (inactive) and 1% (inactive),3% (inactive) and 57% (inactive),16.4% (inactive) and 40.7% (inactive),-7% (inactive) and 2% (inactive),16% (inactive) and 48% (inactive),73.2% (active) and 65% (inactive),-18% (inactive) and 1% (inactive),-17% (inactive) and 61% (inactive),-6.15% (inactive) and 14.3% (inactive),-11% (inactive) and 4% (inactive),-33% (inactive) and 79% (active),35.7% (inactive) and 4.05% (inactive),-7% (inactive) and -2% (inactive),8% (inactive) and 73% (active),62.9% (inactive) and 56.9% (inactive)
Clc1ccc(/C=C/c2ccccn2)c(Cl)c1,3% (inactive),43% (inactive),-14.9% (inactive) and 12.1% (inactive),-3% (inactive),12% (inactive),6.2% (inactive) and 3.7% (inactive),-2% (inactive),5% (inactive),-23.1% (inactive) and 58% (inactive),-6% (inactive),-4% (inactive),-0.55% (inactive) and 20.8% (inactive),51% (inactive),10% (inactive),-9.75% (inactive) and 4% (inactive),1% (inactive),11% (inactive),-47.5% (inactive) and 31% (inactive)
O=C1C=CC(=CC=C2C=CN(CCCCCCCCCCCO)C=C2)C=C1,12% (inactive) and 36% (inactive),93% (active) and 3% (inactive),88.8% (active) and 49.2% (inactive),6% (inactive) and 40% (inactive),90% (active) and -2% (inactive),85.5% (active) and 65% (inactive),-10% (inactive) and 44% (inactive),93% (active) and 2% (inactive),87.6% (active) and 62.8% (inactive),7% (inactive) and 18% (inactive),91% (active) and -8% (inactive),82.7% (active) and 57.4% (inactive),-3% (inactive) and 34% (inactive),98% (active) and 2% (inactive),83% (active) and 50.6% (inactive),10% (inactive) and 37% (inactive),80% (active) and 1% (inactive),88% (active) and 59.2% (inactive)
Oc1cccc2c1-c1ccccc1C2,-6% (inactive),96% (active),98.8% (active),1% (inactive),92% (active),98.9% (active),-7% (inactive),97% (active),98.4% (active),-4% (inactive),83% (active),96.8% (active),32% (inactive),97% (active),98.4% (active),9% (inactive),98% (active),98.1% (active)
Oc1cc2c(cc1C(c1ccc3c(c1)OCO3)N1CCN(C(c3ccc4c(c3)OCO4)c3cc4c(cc3O)OCO4)CC1)OCO2 (stereo not drawn),2% (inactive),98% (active),81.9% (active),-1% (inactive),99% (active),92.8% (active),8% (inactive),98% (active),78.2% (active),8% (inactive),49% (inactive),24.4% (inactive),2% (inactive),-1% (inactive),54.2% (inactive),3% (inactive),94% (active),93.2% (active)
Cc1c(-c2ccccc2)ccnc1/C=N/NC(N)=S,29% (inactive),42% (inactive),48.1% (inactive),9% (inactive),53% (inactive),79% (active),43% (inactive),58% (inactive),65.7% (inactive),39% (inactive),39% (inactive),54.4% (inactive),49% (inactive),45% (inactive),80.7% (active),18% (inactive),36% (inactive),82% (active)
